Rows were chosen to be rich in hits. Some 2.3% of all compounds tested hit in one or more screens of this group.
M1 antag = antagonists of human M1 muscarinic receptor. AID 588852. inhibition, % at 3 µM. 360,000 tested, 1.3% active. CHO-K1 hM1, Fluo-8 calcium fluorescence, ACh EC80 antagonist. P11229;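 active = percent inhibition above its own plate's cutoff, namely the mean of that plate's compound wells plus 3 SD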;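 note: peak over basal fluorescence ratio during 140 s after agonist addition; 0% = ACh EC80 plus DMSO and 100% = DMSO alone without agonist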
Target sequence (P11229 whole entry, looked up): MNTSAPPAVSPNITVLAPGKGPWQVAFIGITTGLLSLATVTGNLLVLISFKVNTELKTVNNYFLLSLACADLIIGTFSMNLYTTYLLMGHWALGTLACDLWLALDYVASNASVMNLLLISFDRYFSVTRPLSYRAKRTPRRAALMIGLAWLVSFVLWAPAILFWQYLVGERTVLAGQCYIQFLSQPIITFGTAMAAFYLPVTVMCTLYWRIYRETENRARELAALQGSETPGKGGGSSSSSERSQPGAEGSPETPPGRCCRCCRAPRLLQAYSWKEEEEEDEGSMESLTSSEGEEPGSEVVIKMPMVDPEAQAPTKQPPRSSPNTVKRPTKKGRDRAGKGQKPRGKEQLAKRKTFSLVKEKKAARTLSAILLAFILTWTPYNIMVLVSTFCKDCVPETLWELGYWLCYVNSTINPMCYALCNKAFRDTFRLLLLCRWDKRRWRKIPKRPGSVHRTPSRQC
CHRM1 PAM = human CHRM1 positive allosteric modulation. P11229. CHO-K1 hM1, Fluo-8 calcium fluorescence, ACh EC20; 0% = ACh EC20, 100% = maximal ACh. activation, % at 3 µM. 360,000 tested, 0.088% active; in the data active = activation above about 19%, passing the limit was not always enough
M1 PAM parental = counter-screen for M1 PAMs: effect in parental CHO-K1 cells | ATP EC20, Fluo-8 calcium fluorescence; 0% at ATP EC20, 100% at ATP max | activation, % at 3 µM | 360,000 tested, 0.02% active;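 active = activation above the run cutoff, the mean activation of all test compounds plus 3 SD, cut at about 40% in these data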;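 note: peak over basal fluorescence ratio in a 140 s read after ATP addition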
CHO-K1 Ca antag = M1 antagonist counterscreen hit in parental CHO-K1 cells; ATP-induced calcium, Fluo-8 fluorescence; 360,000 tested, 0.6% active; AID 602250; inhibition, % at 3 µM;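 active = inhibition above a per-plate cutoff, the plate's mean sample inhibition plus 3 SD, cut at about 24% in these data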;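 note: 0% = DMSO plus EC80 ATP and 100% = DMSO alone without ATP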
CHO-K1 Ca ag = M1 agonist counterscreen hit in parental CHO-K1 cells; Fluo-8 calcium fluorescence; scaled to maximal ATP response, vehicle zero; activation, % at 3 µM; 360,000 tested, 0.48% active; in the data active = activation above about 15%;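 note: untransfected CHO-K1 host cells lacking M1 receptor as counterscreen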
CHRM1 agonist = human M1 muscarinic receptor agonism | 360,000 tested, 0.33% active | CHO-K1 hM1, Fluo-8 calcium fluorescence, agonist mode; 0% DMSO, 100% acetylcholine EC100 | P11229 | activation, % at 3 µM;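 active = activation above the run's mean compound activation plus 3 SD, cut at about 16% in these data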;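 note: peak over basal fluorescence ratio within a 140 s kinetic read after compound addition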
The depositor's hits bear a star.

SMILES | M1 antag | CHRM1 PAM | M1 PAM parental | CHO-K1 Ca antag | CHO-K1 Ca ag | CHRM1 agonist
CC(C)CCC(C)NC(=O)CN1C(=O)NC(C)(c2ccc3ccccc3c2)C1=O (stereo not drawn) | -5 | 13 | -4 | -2 | 2 | 25*
Cc1ccc(Nc2nc(-c3c(C)nc4ccccn34)cs2)cc1 | 23* | -11 | -8 | 5 | 4 | -5
O=C(N/N=C\c1ccc([N+](=O)[O-])s1)C1COc2ccccc2O1 (stereo not drawn) | -6 | 5 | -2 | 65* | 1 | -2
COc1ccc2c(c1)OC[C@H]1[C@H]2N2C(=O)c3cc(C)ccc3NC(=O)[C@@]2(C)[C@H]1c1ccccc1 | 17 | -7 | 26 | -27 | 1 | -4
CC1(C)Cc2c(sc3nc(-c4cccs4)n(N)c(=O)c23)CO1 | 25 | -22 | -13 | -4 | 16* | 2
CCn1c(CNC(=O)c2ccccc2F)cc2cc(C)ccc21 | 5 | -6 | -24 | 31* | 0 | -1
O=C(CNC(=O)c1ccc(F)cc1)NCc1ccc(S(=O)(=O)N2CCOCC2)cc1 | -3 | 2 | -7 | 5 | 0 | -4
Fc1ccc(CNCc2ccc3c(c2)OCO3)cc1 | -13 | 13 | -9 | 10 | 0 | -1
COC1OC(COCc2ccccc2)C(N)C(OCc2ccccc2)C1OCc1ccccc1 (stereo not drawn) | 42* | -28 | 25 | -14 | 3 | -2
CCOC(=O)/C(=C/C=C1\Sc2ccccc2N1CC)C(C)=O | 21 | -16 | -17 | 28* | 18* | 19*
O=C(CN1CCOCC1)Nc1cccc(C(=O)Nc2cccc(C(F)(F)F)c2)c1 | -5 | 5 | 6 | 0 | 1 | -1
CCCCN1C(=O)/C(=C/C=C2\SCCN2C)SC1=S | 24 | -15 | 2 | 17 | 16* | 12
COC(=O)c1ccc(/C=N/NC(=O)c2ccc3nc[nH]c3c2)cc1 | 15 | -6 | -2 | -5 | 3 | 0
COc1ccccc1Cn1c(C)c(C(=O)NCc2cccc(C)c2)sc1=O | 1 | 3 | 0 | 22 | 0 | -8
Cc1ccc(C(=O)N(Cc2nnc(-c3ccccc3Cl)o2)C2CC2)o1 | -12 | 4 | 10 | -7 | 1 | -7
Cc1cc(Oc2ccccc2)nc(-c2ccccc2)n1 | -10 | 9 | 6 | -36 | -1 | -4
CC(C)Oc1cccc(C(=O)C2CCCN(C(=O)c3cncs3)C2)c1 (stereo not drawn) | 39* | -16 | -4 | 4 | 0 | -5
O=C1CCCN1CCCNCC(=O)N1c2ccccc2Sc2ccccc21 | 77* | -24 | 19 | -16 | 0 | -6
COc1ccc(CN2CCN(C(=O)CCC(=O)Nc3nnc(C4CCCCC4)s3)CC2)cc1F | 34* | -17 | 27 | -15 | 5 | -2
Cc1ccc(NS(=O)(=O)c2ccc3c(c2)n(C)c(=O)n3C)c(C)c1 | -10 | 7 | 25 | 0 | 18* | 0
CC(C)(C)c1ccc(C(=O)CCC(=O)OCC(=O)NCCc2ccc(S(N)(=O)=O)cc2)cc1 | 47* | -19 | -11 | 13 | 20* | 2
O=C(O)c1cccc(Cn2cc(Br)cn2)c1 | -7 | -4 | 2 | 1 | 0 | -2
COc1cc(S(=O)(=O)N2CCN(C(=O)c3ccco3)CC2)c(OC)cc1C | 78* | 7 | 17 | -7 | 1 | 0
O=C(COC(=O)c1ccccc1C(=O)OCC(=O)NCCc1c[nH]c2ccccc12)NCCc1c[nH]c2ccccc12 | 34* | -18 | -4 | 12 | 8 | -4
CCCOC(=O)c1ccc(OCC(O)Cn2c(C)nc3ccccc32)cc1 (stereo not drawn) | 40* | -19 | 0 | 21 | 12 | 3
SMILES | M1 antag | CHRM1 PAM | M1 PAM parental | CHO-K1 Ca antag | CHO-K1 Ca ag | CHRM1 agonist
Cc1oc(-c2ccc(Cl)cc2)nc1CS(=O)CC(=O)NCCN1CCCC1 (stereo not drawn) | -2 | 0 | -4 | 25* | 0 | -11
CCN(CC)CCNC(=O)c1ccc(NC(=O)c2ccc3c(c2)CCC3)cc1 | 14 | -11 | 16 | -16 | 2 | -10
COc1ccc(OCC(=O)Nc2ccc(N3CCN(C(=O)c4ccccc4)CC3)c(Cl)c2)cc1 | 36* | -14 | -23 | 25* | 15 | 6
COCc1c(C(=O)OCC(=O)N(C)C2CCS(=O)(=O)C2)oc2ccccc12 (stereo not drawn) | 36* | -19 | -1 | -6 | 0 | -9
O=C(Nc1ccc(F)cc1)NC1CCCCCCC1 | 1 | -3 | 2 | -2 | 9 | 0
CCOC(=O)C1(CCOC)CCN(C/C=C/c2ccccc2OC)CC1 | 17 | -11 | -1 | 31* | 6 | -5
CCCN(CC(=O)Nc1ccccc1C)C(=O)c1nn(CC)c(=O)c2ccccc12 | 4 | 0 | 9 | -11 | 2 | 0
C=CCc1cc(Cl)ccc1OCCCNCCO | -2 | -2 | 4 | 3 | 2 | -12
COc1ccc(CCNC(=O)c2ccc(Cl)c(S(=O)(=O)N3CCCC3)c2)cc1 | 5 | -9 | 0 | -6 | 16* | 0
CCN(CC)CCn1c2ccccc2c2nc3ccccc3nc21 | -1 | -5 | 7 | -6 | 2 | -8
CC1CCN(CCc2nc3cc(NC(=O)NC4CCCCC4)ccc3n2C)CC1 | 36* | -19 | 8 | -1 | 0 | -8
COc1ccc(CCNC(=O)CCC(=O)NC2CCCC(C)C2C)cc1OC (stereo not drawn) | -11 | 6 | 6 | 29* | -1 | -3
COc1ccccc1CNC(=O)COc1cc2c(c3oc(=O)cc(C)c13)CCC(C)(C)O2 | 34* | -25 | -14 | 1 | 1 | -5
N#Cc1ccc(OCC(=O)OCC(=O)c2ccc[nH]2)cc1 | 0 | 2 | 3 | -5 | 0 | -2
Cc1ccc(S(=O)(=O)N(C)C[C@@H]2Oc3ccc(NC(=O)CCC(F)(F)F)cc3CC(=O)N([C@@H](C)CO)C[C@@H]2C)cc1 | -4 | 2 | 21 | -12 | 0 | -14
COc1cccc(S(=O)(=O)Nc2cccc(C(=O)N3CCCC3)c2)c1 | 5 | 5 | -9 | 6 | 2 | -2
